# Compound activity from PubChem.
# GPT2 inh – Primary qHTS assay for inhibitors of Glutamate pyruvate transaminase 2 (GPT2); Alanine aminotransferase 2 (Homo sapiens), Q8TD30; Recombinant GPT2, coupled pyruvate oxidase/HRP Amplex Red fluorescence; Potency, µM (titrated, usually from 57.7 µM), for the others: at the highest dose activity change, negative = inhibition, actives largely listed as inhibitors; 100,000 tested, 0.25% active; AID 1671188, 2021; also: nearly all actives have a fitted effect of over 60% in size
#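 GPT2 10ng/uL, a-KG 250uM, L-Ala 2mM, HEPES pH7.5 + 0.0001% Tween; 30 min RT. Then Amplex mix (PO/HRP/ThPP), 30 min RT dark, fluorescence. AOA 50uM used as positive control.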
# NIH3T3 tox – Cytotoxic Profiling in NIH 3T3 Cell Line of Diverse Libraries Using Quantitative High-Throughput Screening; NIH 3T3 viability, CellTiter-Glo ATP luminescence, 48-72 h; Potency, µM (titrated, usually from 96.7 µM), for inactives: at the highest dose activity change, negative = cytotoxicity, hits mostly inhibitors; 94,000 tested, 4.3% active; AID 1345082, 2018; also: nearly all actives have a fitted effect of over 55% in size
#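 ATP-dependent luminescence (CellTiter-Glo) served as the viability signal for NIH 3T3 cells treated with compound for 48 or 72 hr at 37 °C.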
# HEK293 tox – Cytotoxic Profiling in HEK 293 Cell Line of Diverse Libraries Using Quantitative High-Throughput Screening | HEK 293 viability, ATP luminescence (CellTiter-Glo), 48-72 h | Potency, µM (titrated, usually from 115 µM), without a hit: at the top dose activity change, negative = cytotoxicity, most hits filed as inhibitors | 94,000 tested, 6.6% active | AID 1345083, 2018; also: nearly all actives have a fitted effect of over 60% in size
#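 qHTS cytotoxicity; HEK 293, 250 cells/well; compound pinned; 48 or 72 hr, 37 degree Celsius, 5% CO2, 95% humidity; CellTiter-Glo, 10 min RT; luminescence (ATP).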
# Luciferase inh – Firefly luciferase inhibition profiling of diverse chemical library using quantitative high-throughput screening | purified P. pyralis luciferase, luminescence, biochemical | Luciferin 4-monooxygenase (Photinus pyralis), P08659 | Potency, µM (highest dose often 115 µM), actives largely listed as inhibitors | 76,000 tested, 2.5% active; also: nearly all actives have a fitted effect of over 65% in size
# Target sequence (P08659 whole entry, looked up): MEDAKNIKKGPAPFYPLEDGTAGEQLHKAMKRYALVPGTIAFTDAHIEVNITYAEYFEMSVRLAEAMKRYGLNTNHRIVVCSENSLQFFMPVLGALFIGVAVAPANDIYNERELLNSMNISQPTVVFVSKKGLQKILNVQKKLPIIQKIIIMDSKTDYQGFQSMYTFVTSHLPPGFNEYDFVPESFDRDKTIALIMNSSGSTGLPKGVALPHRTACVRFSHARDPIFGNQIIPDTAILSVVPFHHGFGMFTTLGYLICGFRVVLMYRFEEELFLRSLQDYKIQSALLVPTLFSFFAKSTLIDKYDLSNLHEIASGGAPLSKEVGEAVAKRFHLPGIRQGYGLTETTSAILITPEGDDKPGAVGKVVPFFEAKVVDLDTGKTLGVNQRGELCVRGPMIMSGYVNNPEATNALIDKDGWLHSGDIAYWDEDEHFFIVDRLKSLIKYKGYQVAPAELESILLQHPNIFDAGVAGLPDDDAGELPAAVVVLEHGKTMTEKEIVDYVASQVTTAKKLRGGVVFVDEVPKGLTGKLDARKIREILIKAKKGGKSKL
#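 Biochemical qHTS: compound (6-point titration) added to 10uM D-luciferin plus 10uM ATP in Tris acetate pH 7.5 buffer with Mg, Tween-20 and BSA, then purified enzyme at 10nM; light output imaged.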
# NPR1 antag – Natriuretic polypeptide receptor (hNpr1) antagonism - Primary qHTS; Atrial natriuretic peptide receptor 1 (Homo sapiens), P16066; HEK293 hNpr1 GloSensor cGMP, ANP-stimulated luminescence; Potency, µM (doses to about 46.3 µM), without a hit: at the highest dose activity change, negative = inhibition, hits mostly inhibitors; 76,000 tested, 1.6% active; AID 1347048, 2019; calls by dose curve; also: nearly all actives have a fitted effect of over 60% in size
#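 Compound pre-incubated 30 min at room temperature on GloSensor-loaded HEK293 cells stably carrying hNpr1 and the pGS-40F cGMP biosensor. Stimulation uses hNppA at 0.1 nM final; luminescence is taken at baseline and 20 min post-agonist.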
# An asterisk follows results filed as active; i = inactive; ? = inconclusive; · = no result given; ! = a repeat was not active; [ ] = another dose, or the depositor's remark. In the library only some 10% were active in any assay of this set; here they are far more common. Unless noted, calls follow the shape of the dose curve; as a rule, active = well fitted curve in the direction sought with a large enough effect; inconclusive = small, poorly fitted or top-dose-only effect, or another doubt; inactive = no such curve, though single readings can be large; an effect the other way counts as inactive or inconclusive. % is scaled to controls: 0 for no effect and ±100 for the full control effect; potency is read from the fitted curve at half-maximal effect.
SMILES,GPT2 inh,NIH3T3 tox,HEK293 tox,Luciferase inh,NPR1 antag
COc1ccc(C(=O)N2CCCC3(C2)NC(=O)N(Cc2ccc(C)cc2)C3=O)cc1 (centres undefined),i,-11%,-18%,i,4%
COc1cncc(N2C[C@@H]3[C@H](C2)N(CCOc2ccccc2)C(=O)C(C)(C)[S+]3(=O)[O-])c1,10µM*,?,?,i,-11%
O=C(NCCOc1ccccc1)c1ccc2c(c1)OCCN(CCC(F)(F)F)C2,?,-28%[138 µM],?,40µM*,-10%[70.6 µM]
CN(Cc1cccc2cnccc12)C(=O)COc1ccc(Cl)cc1Cl,-28%,?,45µM*,i,?
COc1ccc(-c2cc(-c3ccncc3)c3cncn3c2)cc1,-1%[88.5 µM],35µM*,?,?,-12%[70.6 µM]
COc1ccccc1Nc1ccnc(N2CCCC(C(=O)NCc3cccc(Cl)c3)C2)n1 (centres undefined),i,13µM*,?,·,·
CCCCc1cc(C[C@H]2CNCC[C@H]2CC(=O)N(C)Cc2ccccc2)no1,0%[88.5 µM],?,100µM*,i,-4%[70.6 µM]
CN1CCOc2c(C(=O)NCCc3cnc[nH]3)cc(-c3ccccc3F)cc21,2%[88.5 µM],?,89µM*,i,2%[70.6 µM]
Cc1nn(-c2ccccc2)c2c1C(C(C)C)N(C1CCN(C(=O)c3ccccn3)C1)C2=O (centres undefined),·,-21%,45µM*,·,·
NCCNS(=O)(=O)c1cccc2c(Cl)cccc12,i,·,·,·,·
CNC(=O)CCn1ncc2cc(OC3CCc4cccc(-c5cccc(F)c5)c43)ccc21 (centres undefined),-28%[88.5 µM],?,?,i,-25%[70.6 µM]
Oc1cccc(-c2cc(-c3ccncc3)c3cncn3c2)c1,-4%[88.5 µM],?,?,i,-18%[70.6 µM]
Cc1cccc(C)c1CN1CC2(COCC1=O)CN(c1ccc(C(F)(F)F)cn1)C2,-3%[88.5 µM],89µM*,?,i,-17%[70.6 µM]
COCc1ccc2c(c1)c(OC(C)(C)C(=O)NC1CCC(O)CC1)nn2Cc1ccccc1 (centres undefined),i,40µM*,-31%,i,-2%
N#Cc1cccc(CN2CCc3ncc(C(=O)NCCOc4ccccc4)n3CC2)c1,-8%[88.5 µM],28µM*,28µM*,i,?
CCC1Nc2cc(Cl)c(S(N)(=O)=O)cc2S(=O)(=O)N1 (centres undefined),-2%,·,·,·,·
O=C1c2c(nc(CNCc3ccc4c(c3)OCO4)n2Cc2ccccc2)NCCN1CCOc1ccccc1,-17%,40µM*,?,i,-14%
CN1c2cc(C(=O)Nc3cccc(C#N)c3)ccc2C(=O)N2CCCCC21 (centres undefined),i,?,?,?,10%
COc1ccc(Nc2ccnc(N3CCC(C(=O)NCc4ccc(F)cc4)CC3)n2)cc1,i,40µM*,?,·,·
c1ccc(N2CCN(C3CCCN(Cc4cn[nH]c4C4CCCCC4)C3)CC2)cc1 (centres undefined),?,-22%,89µM*,i,-1%
Cc1noc2c(NCc3cccnc3)cc(-c3ccc(F)cc3)nc12,-1%[88.5 µM],?,?,i,5%[70.6 µM]
COc1ccc(-c2nc(-c3ccccc3)nc3c2CN(C(=O)c2ccc(C(F)(F)F)cc2)CC3)cc1,-3%,-9%,?,i,3%
Cn1nccc1-c1ccc2ncn(-c3ccc(F)cc3F)c(=O)c2n1,-7%[88.5 µM],?,63µM*,i,2%[70.6 µM]
CCOc1ccccc1CN1CCC2(CCN(C(=O)C3CCCC3)CC2)Oc2ccccc21,i,?,35µM*,i,-12%
COc1ccc(-c2cccc(CN)c2)cc1,-10%[88.5 µM],?,?,·,·
SMILES,GPT2 inh,NIH3T3 tox,HEK293 tox,Luciferase inh,NPR1 antag
COC(=O)N1CCC2(CC1)CCN(Cc1cccs1)c1ccccc1O2,-22%,?,?,i,24%
Fc1ccc(C2Cn3cnc(-c4nc(-c5cccs5)no4)c3CO2)cc1 (centres undefined),-6%,-13%,-25%,i,-11%
Cc1cccc(-c2nocc2CCC(=O)O)c1,i,-8%,-2%,?,0%
Cc1ccc(Nc2ccnc(N3CCCC(C(=O)NCC(F)F)C3)n2)cc1 (centres undefined),i,40µM*,45µM*,·,·
CC1=C[C@@H](CNCc2ccccc2F)[C@H](C(C)C)C[C@H]1Cc1nc2c(C)cccc2[nH]1,2%[88.5 µM],28µM*,25µM*,i,?
CN(Cc1ccc(-c2ccccc2)cc1)C(=O)C1CC1,i,?,?,50µM*,?
COc1cccc(CN2CCCC(Cc3ncc(C)n3Cc3ccccc3)C2)c1OC (centres undefined),i,?,50µM*,i,-23%
O=C(NC1CCCCC1)N1CCc2c(nc(-c3ccncc3)[nH]c2=O)C1,i,-37%,-9%,i,-2%
COc1ccc(CN2Cc3[nH]nc(-c4ccc(CO)cc4)c3CC2=O)cc1,0%[88.5 µM],?,-11%[172 µM],i,1%[70.6 µM]
COc1cc(-c2nc(-c3c(C)noc3C)cc3c2cc(C)n3C)ccn1,-4%[88.5 µM],?,?,i,-1%[70.6 µM]
Cc1ccc(Cn2c(=O)c(-c3noc(C)n3)c3n(c2=O)CCCC3)cc1,-9%,2%,4%,i,3%
Cc1ccc(C(=O)N2CCC(n3cc(-c4nc(-c5ccccc5)no4)nn3)CC2)s1,i,?,45µM*,i,?
Cc1noc(C)c1S(=O)(=O)N1CC(c2nnc(-c3ccncc3)o2)C2(CCOCC2)C1 (centres undefined),i,-5%,1%,i,-1%
COc1ccc(CC2(CO)CCN(c3cc(OC)nc(N)n3)CC2)cc1,-6%,-28%,45µM*,i,?
Fc1ccccc1CN1CCNc2cnc(Nc3ccccc3)cc2C1,-84%[88.5 µM],?,100µM*,i,?
Cc1ccc(C(=O)N2CCc3c(nc4cc(-c5ccccc5)[nH]n4c3=O)C2)cn1,i,-4%,-1%,i,-2%
COc1ccccc1Nc1ccnc(N2CCCC(C(=O)NCCc3ccc(Cl)cc3)C2)n1 (centres undefined),-7%,?,?,·,·
COCC(=O)NC[C@@H]1C=C(C)[C@H](Cc2nc3ccc(C)cc3[nH]2)C[C@H]1C(C)C,?,50µM*,?,i,-22%[70.6 µM]
OCc1cccc(-c2ccc3ncc(Nc4ccc(OCCN5CCCC5)cc4)n3n2)c1,i,?,100µM*,i,6%[70.6 µM]
